# Test results taken from PubChem BioAssay AID493169 (National Center for Advancing Translational Sciences (NCATS), 2011).
# Results filed as inconclusive are left out. Entries that show only a call come without a potency. Active and inactive are the calls of the source. The call rests on the fitted dose curve; in most records, active means well fitted inhibition curve with a large enough effect; inconclusive means small, poorly fitted or top-dose-only effect; inactive means flat fitted curve, though single readings scatter.
# Assay: CHOP2 Reporter Counterscreen Assay for Inhibitors of Ubiquitin-specific Protease USP2a;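 further: activated enterokinase alone at 50 pM in a cell-free format rather than USP2a or CHOP2; nearly all actives have a fitted effect of over 55% in size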
# Summary of the method: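 Cell-free counterscreen with pre-activated enterokinase alone (50 pM final) in 20mM Tris-HCl pH 8.0, 2mM CaCl2, 2mM beta-mercaptoethanol, 0.05% CHAPS; compound preincubation 30 min RT, reporter substrate 25nM final, fluorescence read after 10 min (Ex 485/Em 531).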
# Potency means the concentration at half of the fitted maximal effect.
row,Compound,Potency
1,Cc1nc(NC(C)C)c2cnn(CCc3ccccc3)c2n1,inactive
2,O=C(CC1Oc2ccccc2NC1=O)NCc1ccc(Cl)cc1 (centres undefined),inactive
3,CCCC(c1nnnn1Cc1ccc(OC)cc1)N1CCC(C(N)=O)CC1 (centres undefined),inactive
4,CCOc1cc(/C=C/c2nc3cc(C)c(C)cc3s2)ccc1OCC(=O)N1CCOCC1,inactive
5,NS(=O)(=O)c1ccc(NC(=O)/C=C/c2cn(-c3ccccc3)nc2-c2cccc(Cl)c2)cc1,inactive
6,Cc1ccc2c(c1)c1c3n2CCN(C(=O)Cn2c(-c4ccccc4)noc2=O)C3CCC1 (centres undefined),inactive
7,O=C(Nc1ccc(Nc2ccncc2)cc1)c1ccc(Nc2ccnc3ccc([N+](=O)[O-])cc23)cc1,3.55 µM (active)
8,Cc1nn(C)cc1CNC(=O)c1ccc(Br)o1,inactive
9,Cc1ccccc1N=C1NC(=O)CS1,inactive
10,CCOC(=O)C1=CN(Cc2cccc(F)c2)S(=O)(=O)NC1c1ccc(Br)cc1F (centres undefined),inactive
11,Cc1nc2ccccc2c2oc(C(=O)NCCN3CCN(C)CC3)cc12,inactive
12,Cc1ccc(NC(=O)CN2C(=O)N/C(=C/c3ccco3)C2=O)cc1,5.01 µM (active)
13,CCC(C(=O)Nc1nnc(-c2ccco2)s1)c1ccccc1 (centres undefined),inactive
14,CC(C)CC(c1nnnn1CC1CCCO1)N1CCN(c2nc3ccccc3s2)CC1 (centres undefined),inactive
15,CCC(C)(C(=O)NC1CCCCC1)N(C(=O)C1CCC(=O)N1)c1ccccc1 (centres undefined),inactive
16,COc1ccc(CCn2c(O)cc3nn(-c4nc5ccccc5s4)c(=O)c-3c2C)cc1,11.2 µM (active)
17,COc1ccc(/C=C2\SC(=S)N(NS(=O)(=O)c3ccc(C)cc3)C2=O)c(OC)c1,inactive
18,CCCCCCCCCS(=O)(=O)N/N=C/c1cccc([N+](=O)[O-])c1,inactive
19,CCOc1ccccc1N(CC(=O)NC(C)(C)C)C(=O)c1ccc(CN2CCOCC2)o1,inactive
20,CC(C)(C)C1CCc2nc(NC(=O)Cc3cn4ccsc4n3)sc2C1 (centres undefined),inactive
21,Cc1ccc(C)c(S(=O)(=O)c2c(N)n(/N=C/c3ccco3)c3nc4ccccc4nc23)c1,inactive
22,NS(=O)(=O)c1cc(C(=O)NC2CCSc3ccccc32)ccc1Cl (centres undefined),10 µM (active)
23,COc1cc(/C=C(/C(=O)c2cccs2)c2nc3ccccc3[nH]2)ccc1O,inactive
24,O=C(c1ccc(CS(=O)(=O)c2ccc(Br)cc2)o1)N1CCCC1,inactive
